Screen size: about 360,000 compounds; about 510 (0.14%) were called active. Many of the other results were omitted from the sample, so actives are more common in it than they were. Unmarked numbers belong to inactive results.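 The calls were made as follows: active = mean normalized replicate activity at least 40 and at least half of replicates scoring 40 or more; inconclusive = only one of the two criteria met; inactive = mean below 40 and under half of replicates reaching 40.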
Target: DNA repair and recombination protein RAD54-like (Homo sapiens) (UniProt Q92698)
Assay: inhibitors of human RAD54 branch migration, primary screen, biochemical, fluorescence, single point (AID 602329);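 also: 0% = median of neutral control wells and 100% = median of positive control wells; inhibitors cause a drop in the FAM fluorescence signal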
Details: RAD54 Holliday junction branch migration, FAM/BHQ fluorescence; at 10.4 µM; active compounds read high

Chain of DNA repair and recombination protein RAD54-like (Homo sapiens) (Q92698 whole entry, looked up): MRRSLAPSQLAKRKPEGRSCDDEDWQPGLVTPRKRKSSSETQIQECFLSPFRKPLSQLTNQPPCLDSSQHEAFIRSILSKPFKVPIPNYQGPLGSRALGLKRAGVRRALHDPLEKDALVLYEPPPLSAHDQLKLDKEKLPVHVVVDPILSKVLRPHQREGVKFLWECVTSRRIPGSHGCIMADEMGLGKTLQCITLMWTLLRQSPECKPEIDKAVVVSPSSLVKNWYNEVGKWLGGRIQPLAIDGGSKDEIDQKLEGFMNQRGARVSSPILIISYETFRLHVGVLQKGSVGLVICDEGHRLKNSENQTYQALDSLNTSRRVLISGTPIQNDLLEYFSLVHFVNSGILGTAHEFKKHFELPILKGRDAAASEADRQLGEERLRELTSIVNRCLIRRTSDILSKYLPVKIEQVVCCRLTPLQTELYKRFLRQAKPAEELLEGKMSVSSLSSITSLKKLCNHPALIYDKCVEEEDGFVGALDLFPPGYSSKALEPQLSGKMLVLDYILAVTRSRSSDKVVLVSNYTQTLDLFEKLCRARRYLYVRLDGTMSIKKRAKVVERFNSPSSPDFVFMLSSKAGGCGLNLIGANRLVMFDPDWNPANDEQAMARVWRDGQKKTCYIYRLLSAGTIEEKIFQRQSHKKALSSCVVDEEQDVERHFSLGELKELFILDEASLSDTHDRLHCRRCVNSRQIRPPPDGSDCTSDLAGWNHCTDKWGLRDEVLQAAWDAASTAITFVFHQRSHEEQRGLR

Row | Compound | inhibition
1 | COc1ccc(S(=O)(=O)Nc2cccc3c2O[C@@H](CN(C)S(=O)(=O)c2c(C)noc2C)[C@@H](C)CN([C@H](C)CO)C3=O)cc1 | 4.47%
2 | CN(C)C(=O)C[C@@H]1C[C@@H]2c3cc(NC(=O)NC4CCCCC4)ccc3O[C@@H]2[C@H](CO)O1 | -2.4%
3 | CC(OC(=O)c1ccc(S(=O)(=O)N2CCOCC2)cc1)c1ccccc1 (centres undefined) | 0.166%
4 | O=C(C[C@@H]1C[C@@H]2c3cc(NC(=O)Cc4ccncc4)ccc3O[C@@H]2[C@H](CO)O1)NCc1cccc(F)c1 | -0.719%
5 | COc1ccc(NC(=O)N(C)C[C@H]2OCc3ccccc3-c3ccccc3C(=O)N([C@H](C)CO)C[C@@H]2C)cc1 | -9.7%
6 | CC(C)NC(=O)Nc1ccc2c(c1)C(=O)N([C@@H](C)CO)C[C@@H](C)[C@H](CN(C)Cc1ccc(-c3ccccc3)cc1)O2 | 20.7%
7 | CCCCCCCCCCOC(=O)Cn1c(COc2ccc(C)cc2)[n+](C)c2ccccc21 | 50.3% (active)
8 | CO[C@H]1CN(C)C(=O)c2cc(NC(=O)C3CCC3)ccc2OC[C@H](C)N(Cc2nccs2)C[C@H]1C | 2.2%
9 | C[C@H]1CN([C@@H](C)CO)S(=O)(=O)c2ccc(-c3cccnc3)cc2O[C@H]1CN(C)C(=O)C1CCCCC1 | 0.93%
10 | C/C=C/c1ccc([C@@H]2[C@@H](CO)N(C(=O)CC)[C@H]2CN(C)C(=O)C2CC2)cc1 | -7.87%
11 | O=C(N[C@@H]1C=C[C@H](CC(=O)N2CCOCC2)O[C@H]1CO)c1ccccn1 | -0.273%
12 | CC(C)n1cnc2c(NCc3ccccc3)cc(OCC3CCN(C)CC3)cc21 | 78.7% (active)
13 | COc1ccc(S(=O)(=O)N(C)C[C@@H]2OCCCC[C@@H](C)Oc3ccc(NC(=O)CCCN(C)C)cc3C(=O)N([C@@H](C)CO)C[C@@H]2C)cc1 | -3.63%
14 | O=C(c1cccnc1)N1CCCCN2[C@@H](CO)[C@H](c3ccc(C#Cc4ccccc4)cc3)[C@@H]2C1 | 1.81%
15 | CN1C(=O)c2cc(NS(=O)(=O)c3ccc(Cl)cc3)ccc2OC[C@@H]2O[C@H](CC(=O)O)CC[C@@H]21 | -1.23%
16 | COc1cccc(C#Cc2ccc([C@H]3[C@@H](CO)N(C(=O)c4ccccn4)[C@H]3C#N)cc2)c1 | -3.06%
17 | C[C@@H]1CN([C@H](C)CO)C(=O)c2cccc(NS(=O)(=O)c3ccc(F)cc3)c2O[C@@H]1CN(C)S(=O)(=O)c1ccccc1 | 2.48%
18 | CN1CCN(C(=O)C[C@H]2C[C@H]3c4cc(NC(=O)C5CCC5)ccc4O[C@H]3[C@H](CO)O2)CC1 | 6.76%
19 | CC(C)NC(=O)Nc1ccc2c(c1)C(=O)N(C)[C@H]1CC[C@H](CC(=O)NCc3ccc(F)cc3)O[C@H]1CO2 | 7.11%
20 | C[C@H](CO)N1C[C@H](C)[C@H](CN(C)S(=O)(=O)c2cccs2)Oc2c(NS(=O)(=O)c3ccc(Cl)cc3)cccc2C1=O | 3.72%

Row | Compound | inhibition
21 | CC(C)NC(=O)N(C)C[C@@H]1Oc2ncc(-c3ccc(C(=O)N(C)C)cc3)cc2C(=O)N([C@H](C)CO)C[C@H]1C | -0.445%
22 | CN1c2ccc(-c3ccccc3)cc2[C@@H]2[C@@H](CCN2C(=O)c2ccccc2F)[C@@H]1CO | 4.56%
23 | COc1ccccc1NC(=O)N1[C@H](C#N)[C@H](c2ccccc2)[C@H]1CO | 10.5%
24 | CCN(CC)CCCNC(=O)c1cc2c(=O)[nH]c3ccc(C)cc3c2s1 | 51.5% (active)
25 | Cc1cccn2c(=O)c3cc(C#N)c(=O)n(CCCN4CCOCC4)c3nc12 | 56.4% (active)
26 | CCCCCn1c(=O)c(C(=O)OCC)c(Cl)c2ccccc21 | 0.614%
27 | C[C@@H]1CN([C@@H](C)CO)C(=O)c2ccccc2-c2ccccc2CO[C@H]1CN(C)C(=O)Nc1ccccc1 | 2.07%
28 | CCNC(=O)[C@@H]1[C@@H](CO)[C@@H]2Cn3c(ccc(C4=CCCC4)c3=O)[C@H]1N2Cc1ccccc1 | 2.92%
29 | COc1cccc(NC(=O)N(C)C[C@H]2Oc3cc(/C=C/c4ccccc4)ccc3S(=O)(=O)N([C@H](C)CO)C[C@@H]2C)c1 | -2.16%
30 | COc1ccc(C(=O)Nc2ccc3c(c2)OC[C@H](C)N(C(C)=O)C[C@@H](C)[C@H](OC)CN(C)C3=O)cc1 | -4.9%
31 | CCCNC(=O)Nc1ccc2c(c1)C(=O)N(C)C[C@H](OC)[C@H](C)CN(Cc1ccncc1)[C@H](C)CO2 | 3.54%
32 | Cc1ccc(S(=O)(=O)c2cc3c(=O)n4cccc(C)c4nc3n(CCc3ccccc3)c2=N)cc1C | 0.033%
33 | Cc1noc(C)c1NC(=O)Nc1cccc2c1O[C@@H](CN(C)Cc1ccc(C(F)(F)F)cc1)[C@@H](C)CN([C@@H](C)CO)C2=O | 3.12%
34 | C[C@@H]1CN([C@@H](C)CO)C(=O)Cc2cc(NC(=O)Nc3ccc(C(F)(F)F)cc3)ccc2O[C@H]1CN(C)C(=O)Nc1ccc(F)cc1 | 0.667%
35 | C[C@H]1CCCCO[C@@H](CN(C)C(=O)c2ccccc2)[C@@H](C)CN([C@@H](C)CO)C(=O)c2cc(NS(=O)(=O)c3cccs3)ccc2O1 | -5.69%
36 | O=C1CCN(CCCc2ccccc2)CCN1CCO | -1.44%
37 | CCCNC(=O)[C@H]1[C@H](CO)[C@H]2Cn3c(cccc3=O)[C@H]2N1Cc1ccccc1Cl | -3.26%
38 | CC(=O)N1[C@@H]2Cn3c(ccc(C4=CCCC4)c3=O)[C@H]1[C@@H](C(=O)NC1CCC1)[C@@H]2CO | 7.46%
39 | O=C(CC1CC1)Nc1ccc2c(c1)[C@@H]1C[C@@H](CC(=O)NC3CCCCC3)O[C@H](CO)[C@@H]1O2 | -1.82%

From PubChem BioAssay AID602329 (Broad Institute, 2012)
